Bioassay records from PubChem BioAssay.
Rows were chosen to be rich in hits. Some 4.6% of all compounds tested hit in one or more screens of this group.
D1 antagonist: human D1 dopamine receptor antagonism | P21728 | HEK293 TREx D1 cells, calcium flux, dopamine EC80; stronger effect = lower value | activity change, negative = inhibition, % at 10 µM | 360,000 tested, 3.2% active | AID 504652; in the data active means activity change below about -30%; further: on the % scale 0 is the no-effect control and ±100 the full control effect
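Tetracycline-induced HEK293 Trex D1 cells, force-coupled to calcium, dye-loaded; compounds added and read 180 s, then EC80 dopamine added and calcium flux tracked kinetically another 180 s.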
D1 agonist: agonists of human D1 dopamine receptor | P21728 | HEK293 T-REx D1 cells, calcium flux, agonist mode | activation, % at 2 µM | 360,000 tested, 1% active | AID 504660; further: 0% is about no effect
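Tetracycline-induced HEK293 TREx D1 cells, force-coupled to calcium signalling, were dye-loaded with a no-wash calcium kit. Compound was pin-added after a 10 s baseline. Fluorescence was read kinetically at 1 cycle/s for 180 s, with calcium rises flagged as agonism.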
D1 potentiator: potentiators of human D1 dopamine receptor | P21728 | HEK293 TREx D1 cells, calcium flux, dopamine EC20 potentiation | potentiation, % at 10 µM | 360,000 tested, 0.036% active | AID 504651; in the data active means potentiation above about 30%; further: 0% is about no effect
TRHR ag: activates the human TRH receptor | TRHR cells, calcium flux fluo-8, FDSS agonist mode | 360,000 tested, 0.18% active | P34981 | activation, % at 2 µM; further: 0% is about no effect
Target sequence (P34981 whole entry, looked up): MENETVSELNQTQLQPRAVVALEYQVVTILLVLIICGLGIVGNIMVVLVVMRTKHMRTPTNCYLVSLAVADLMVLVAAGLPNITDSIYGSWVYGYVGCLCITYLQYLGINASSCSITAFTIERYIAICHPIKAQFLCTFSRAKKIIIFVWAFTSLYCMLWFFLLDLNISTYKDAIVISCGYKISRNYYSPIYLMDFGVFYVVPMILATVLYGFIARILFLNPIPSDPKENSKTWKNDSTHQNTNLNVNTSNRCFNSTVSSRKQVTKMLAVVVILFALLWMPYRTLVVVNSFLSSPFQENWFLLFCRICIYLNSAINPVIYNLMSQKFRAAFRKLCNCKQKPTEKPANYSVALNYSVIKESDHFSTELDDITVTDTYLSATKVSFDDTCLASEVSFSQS
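In this calcium-flux screen, cells bearing human TRHR are dye-loaded with fluo-8, baselined for 10 cycles, then exposed to library compounds; positive kinetic calcium responses during the agonist phase mark hits, with TRH as control.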
TRHR enhancer: allosteric enhancers of human TRH receptor; 360,000 tested, 0.66% active; P34981; TRHR cells, fluo-8 calcium fluorescence, EC20 TRH enhancement; enhancement, % at 2 µM; in the data active means enhancement above about 30%; further: 0% is about no effect
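Enhancer read-out: after compound pinning and an initial kinetic agonist-mode read, an EC20 of TRH (10 nM final) was injected and fluo-8 calcium signal (Ex 480/Em 530) followed at 1 s/cycle for 100 cycles in TRHR-expressing cells.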
* hit, by the source's call; x = no result given; ! = repeats disagree. Unless noted, no stated cut-off is given here; in the data, active means activation above about 30%; inactive means the rest.

SMILES	D1 antagonist	D1 agonist	D1 potentiator	TRHR ag	TRHR enhancer
Clc1cccc(-c2ccc(/C=N/n3cnnc3)o2)c1Cl	-61*	1	-5	-1	-2
Cn1c2c(c(=O)n(C)c1=O)C(c1ccccc1OC(F)F)C1=C(CCCC1=O)N2 (stereo unspecified)	-36*	10	-4	0	-1
Cc1cc(C)c(OCC(=O)Nc2ccc3c(c2)OCO3)cc1C	4	124*	18	-1	-2
Cc1ccc(C(=O)CNc2ccccc2)cc1	-4	3	1	-1	0
CC/C(=N/Nc1cccc(Cl)c1)c1cnnc(SC)n1	-37*	1	-10	1	7
Cc1cc(C(=O)NCCc2ccc(S(N)(=O)=O)cc2)no1	-13	1	2	0	3
CC(C)C(NC(=O)c1ccccc1Br)c1ccccc1 (stereo unspecified)	12	1	6	-1	-2
NC(=O)CSc1ccc(S(=O)(=O)N2CCCCC2)cn1	7	41*	x	8	4
COc1ccccc1NC(=O)c1cc(S(=O)(=O)NCc2ccccc2)ccc1F	-1	3	-5	-3	-3
CSC1=N/C(=C\c2ccccc2C)C(=O)S1	5	3	3	1	32*
Cc1ccc(OCCSc2nc3ccccc3n2CC(=O)N2CCOCC2)cc1C	-13	4	-2	0	2
CCOC(=O)C1CCCN(S(=O)(=O)c2ccc3c4c(cccc24)C(=O)N3CC)C1 (stereo unspecified)	-32*	10	x	0	-4
CC(C)COc1ccc(C(=O)Nc2sc3c(c2C(=O)O)CC(C)(C)OC3)cc1	-31*	3	-4	-2	-2
O=C1C(c2cccc(Br)c2)N(CCc2ccccc2)C(=O)CN1C1CCCCC1 (stereo unspecified)	-33*	-2	-1	-1	6
CCCC(=O)N1CCN(Cc2ccc3c(c2)OCO3)CC1	11	2	6	0	-2
Cc1ccccc1Cn1c(COc2ccc(Cl)cc2)nc2ccccc21	-65*	62*	-3	-1	3
Nc1nc(SCC(=O)N2CCCC2)[nH]c(=O)c1-c1ccccc1	5	0	-2	0	0
CCOc1ccc(N(C)S(=O)(=O)c2ccc3[nH]cc(C(=O)NCc4ccccc4)c(=O)c3c2)cc1	-11	1	-2	0	37*
COCCCNC(=O)c1sc2nc(C)c(C(=O)Nc3ccc(C)cc3C)c(-c3ccc(Cl)cc3)c2c1N	-5	5	0	0	-1
COc1ccc(NC(=S)N(CCCN2CCCC2)Cc2cccn2Cc2ccc(Cl)cc2)cc1Cl	5	10	-13	0	-12
COc1cccc(-n2c(SC)nnc2-c2cnccn2)c1	-45*	1	-2	0	-6
NC1=NC[C@H](Cc2ccccc2)N1CCc1cccc(F)c1	-37*	1	-3	0	3
COc1ccccc1CNCC(=O)Nc1cc(S(=O)(=O)N2CCOCC2)ccc1Cl	-6	2	-3	0	0
Cc1ccccc1Cn1c2ccccc2c2cnn(CC(=O)NCC(C)c3ccccc3)c(=O)c21 (stereo unspecified)	-1	10	-1	0	-4
O=C(COc1ccc(Cl)cc1Cl)c1ccc[nH]1	2	1	3	0	0
SMILES	D1 antagonist	D1 agonist	D1 potentiator	TRHR ag	TRHR enhancer
COc1ccc(S(=O)(=O)N2CCCCC2)cc1NC(=O)CCCNC(=O)c1ccc(Cl)cc1	-8	1	3	-1	-7
C/C(CC(=O)Nc1ccccc1C#N)=N\NC(=O)c1ccncc1	-7	1	-1	1	-7
CCCOc1ccc(C(=O)CCC(=O)OCC(=O)Nc2ccc(OCC)cc2)cc1	-2	7	-6	0	5
CC1(C)CC(NC(=S)NCc2ccc3c(c2)OCO3)CC(C)(C)N1	23	-2	-4	2	-2
COc1ccccc1-c1nnc(SCC(=O)NC2CC2)n1C	-59*	6	x	0	11
Oc1ccc(Nc2nc(-c3ccccc3)nc3ccccc23)cc1	-19	1	-4	0	-10
N=c1sccn1CC(=O)Nc1ccc(SC(F)F)cc1	-9	46*	-5	4	-1
CN(C)S(=O)(=O)c1ccc(Cl)c(NC(=O)CN2CCN(Cc3ccc4c(c3)OCO4)CC2)c1	-58*	10	0	-2	-3
Cc1ccc(-c2noc(CN(C(=O)c3cccs3)C(C)C)n2)cc1	-30*	3	0	0	7
CCOC(=O)c1c(C)oc2nc(C)nc(NCCc3ccc(SC)cc3)c12	-32*	5	-6	0	12
Oc1ccc(N=Nc2n[nH]c(-c3ccc(Br)cc3)n2)cc1	-39*	1	6	0	9
CN(C)CCCN(C(=O)CCc1ccccc1)c1nc2ccc(Br)cc2s1	-16	23	-3	1	-2
COc1ccccc1CNC(=O)CCCn1c(=O)c2ccccc2n(CC(=O)Nc2c(C)cc(C)cc2C)c1=O	-2	1	-2	-1	12
Cc1ccc(NC(=O)c2cc(-c3ccccc3)nn2-c2ccccc2)cc1	0	5	-2	0	-6
O=C(NC(=S)N1CCCCCC1)c1ccc(Cl)cc1Cl	-2	1	10	-1	0
O=C(COc1ccc(C(=O)c2ccccc2)cc1)NCc1ccc(F)cc1	-39*	16	-3	-1	16
COc1cc2nc(SCc3cccc(Cl)c3)n3nc(CCn4nc(C)cc4C)nc3c2cc1OC	-1	0	4	-1	5
COC(=O)c1scc(C)c1NC(=O)Nc1ccccc1	3	1	4	0	3
CN(C)c1ccc(C2C3CCCc4ccccc4C3=NN2C)cc1 (stereo unspecified)	14	2	2	0	1
COC(=O)C1CCN(C(c2cc(OC)c(OC)c(OC)c2)c2sc3nc(C)nn3c2O)CC1 (stereo unspecified)	3	0	-10	0	31*
CNC(=O)c1ccc2c(c1)nnn2C	-87*	1	-8	1	-17
O=C(Nc1cccc(F)c1)Nc1ccccn1	-37*	0	-5	0	-22
C=CCN1C(=O)/C(=C\C=C2\N(C)c3ccccc3C2(C)C)SC1=S	-1	85*	-8	25	1
CCn1nc(-c2ccccc2)c(-c2ccccc2)c(C(=O)Nc2ccccc2C#N)c1=O	-2	2	2	-1	-4
CCOc1ccc(NC(=O)NCc2cccn2C)cc1	-42*	0	-6	0	-8
